An excerpt weighted towards active compounds, which were near 19% of everything screened.
IL1B secr inh – inflammasome signaling inhibition, IL-1 beta readout | 360,000 compounds, 4.7% hits | activity change, % at 57.5 µM | THP-1 LPS/ATP IL-1B secretion, AlphaLISA, 16 h; stronger effect = lower value; in the data active means activity change below about -50%; inconclusive means mostly about -30% to -49%
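THP-1 cells pretreated 1 hr with compounds (up to 57.5 uM final), then stimulated with LPS (250 ng/mL final) plus ATP (1.25 mM final); secreted IL-1B measured by AlphaLISA after 16 hr, decreased signal indicating inhibition.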
TDP1 cell noCPT – qHTS for Inhibitors of human tyrosyl-DNA phosphodiesterase 1 (TDP1): qHTS in cells in absence of CPT | AID 686978, 2013 | 420,000 compounds, 15% hits | DT40 Tdp1-/- hTDP1 cells, no CPT, ATP luminescence, 48 h | Potency, µM (top dose mostly 46.2 µM), without a hit: at the top dose activity change, negative = growth inhibition, hits mostly inhibitors; further: potency means the concentration at half of the fitted maximal effect; nearly all actives have a fitted effect of over 55% in size
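Cells were dispensed at 400 per well, compounds added by pin tool, plates incubated ≥48 hr at 37 °C, then CellTiter-Glo added for 30 min at room temperature before luminescence reading. Line: DT40 Tdp1-/- complemented with hTDP1; camptothecin omitted.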
TDP1 cell CPT – growth inhibition of DT40 Tdp1-/-;hTDP1 cells with camptothecin (screen for TDP1 inhibitors) | chicken DT40 Tdp1-/-;hTDP1 cells + 20 nM CPT, ATP luminescence, 48 h | Potency, µM (highest dose often 46.2 µM), for the others: top-dose activity change, negative = growth inhibition, most hits filed as inhibitors | 420,000 compounds, 12% hits | AID 686979; further: potency means the concentration at half of the fitted maximal effect; nearly all actives have a fitted effect of over 55% in size
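Chicken DT40 Tdp1-/- cells stably complemented with human TDP1 were seeded at 400 cells/well in medium containing 20 nM camptothecin, exposed to pin-transferred compounds, and grown at 37 °C for at least 48 hr. Viability was read as ATP luminescence.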
HT1080 IDH1KD tx – toxicity to HT-1080 IDH1 knockdown cells (counter line); HT-1080 IDH1 knockdown viability, ATP luminescence, 48 h; 360,000 compounds, 2% hits; Potency, µM (highest dose often 46.1 µM), for the others: at the top dose activity, negative = toxicity, usual class: cytotoxic; AID 686971;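 further: potency means the concentration at half of the fitted maximal effect; 0% = DMSO wells and -100% = cell-free medium wells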
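HT-1080-IDH1KD cells (IDH1 knocked down), 750/well in RPMI with 5% FBS, treated with compound 48 h at 37 degrees C. Viability by CellTiter-Glo luminescence, normalised to DMSO and no-cell wells; concentration-response curves classed.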
HT1080NT lethal – kills 2HG-producing HT-1080-NT fibrosarcoma cells | HT-1080-NT fibrosarcoma viability, CellTiter-Glo ATP luminescence, 48 h | Potency, µM (doses to about 46.1 µM), without a hit: at the highest dose activity, negative = less viability, most hits filed as cytotoxic | AID 686970 | 360,000 compounds, 1.6% hits;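 further: NT is the 2HG producing partner of a matched IDH1 knockdown line; potency means the concentration at half of the fitted maximal effect; 0% = DMSO-treated cells and -100% = media-only wells without cells; nearly all actives have a fitted effect of over 55% in size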
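750 cells/well, RPMI + 5% FBS; 2 h settle, compound pin-transfer, 48 h at 37 degrees C. CellTiter-Glo 10 min RT, luminescence. Normalized to DMSO and media-only wells.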
Active calls of the source: *; i = inactive; ? = inconclusive; nt = not tested or not shown; [ ] = another dose, or the depositor's remark. Unless noted, the call rests on the fitted dose curve; in most records, active means well fitted curve in the direction sought with a large enough effect; inconclusive means small, poorly fitted or top-dose-only effect, or another doubt; inactive means no such curve, though single readings can be large; an effect the other way counts as inactive or inconclusive. Unless noted, on the % scale 0 is the no-effect control and ±100 the full control effect.

SMILES	IL1B secr inh	TDP1 cell noCPT	TDP1 cell CPT	HT1080 IDH1KD tx	HT1080NT lethal
CCCC(=O)Nc1ccccc1-c1nnn(CC(=O)Nc2ccc(OC)cc2)n1	7	21µM*	?	-12%	-10%
O=C(NCCCN1CCCCC1)c1cc(Sc2ccc(Cl)cc2)nc2ccccc12	nt	23µM*	16µM*	nt	nt
CC1(C)c2ccccc2N2CC(=O)NC21/C=C/c1ccco1 (centres undefined)	-3	23µM*	?	6%	1%
CCOC(=O)C(=O)N(C)c1c(CC)nc2c(OCc3ccccc3)cccn12	1	-27%	-20%	0%	24%
O=c1[nH]c(Nc2ccc(F)cc2)cc2ccccc12	53	?	-26%	-2%	2%[9.24 µM]
C[C@H](NC(=O)[C@@H]1Cc2ccccc2CN1)C(=O)NCC1CCCO1 (some centres undefined)	-2	?	?	17%	5%
O=C(CS(=O)CC(=O)N(CC(=O)NC1CCCC1)c1ccccc1F)Nc1ccc(F)cc1 (centres undefined)	21	-1%	1%	16%	6%
O=C(Nc1cccc(S(=O)(=O)Nc2ccc(Cl)cc2)c1)c1ccc(Cl)nc1	-8	0.65µM*	2.3µM*	?	?
CC(=O)Oc1ccc(N2C(=O)C3C4C=CC(CO)(O4)C3C2=O)cc1 (centres undefined)	-4	4.6µM*	2.6µM*	0%[9.24 µM]	-7%
COc1ccc(/C=C/C(=O)CCC(=O)O)cc1	0	-16%	21%	3%	14%
COc1ccc(-c2nnc(C)c3nocc23)cc1	2	?	?	-5%	0%
COc1ccc2nc(NC(=S)N(C)C)sc2c1	95	4.6µM*	4.6µM*	-20%	-2%
CN(Cc1ccccc1)C(=O)c1[nH]cnc1C(=O)Nc1nccs1	-19	-7%	?	7%	12%
Cc1ccccc1NC(=O)c1nc(SCc2ccccc2F)ncc1Cl	nt	-29%	?	nt	nt
CCCS(=O)(=O)c1ccc(COC(=O)c2ccc(NC(C)=O)cc2)cc1	-23	-20%	?	-14%	-15%
CCOC(=O)C1CCN(C(=O)c2ccccc2NC(=O)C2=C(C)OCCS2)CC1	-12	1%	-8%	1%	-1%
CCCNC(=O)c1c(NC(=O)C2COc3ccccc3O2)sc2c1CCCC2 (centres undefined)	18	?	12µM*	9%	?
CC(C)c1ccc(C(=O)N2CCCCC2c2cc(C(=O)Nc3ccncc3)no2)cc1 (centres undefined)	48	16µM*	16µM*	-26%	-9%
Cc1noc(C)c1C(=O)OCC(=O)c1c(N)n(CC(C)C)c(=O)n(C)c1=O	1	?	18µM*	2%	2%
CN(C)CCNC(=O)c1cccc2ccc(-c3ccc(-c4ccccc4)cc3)nc12	-57*	?	?	?	-4%
CCOc1cc(NC(=S)Nc2ccc(Cl)cc2)c(OCC)cc1NC(C)=O	-11	?	-28%	-14%	-16%
Cc1ccc(C23CC4CC(CC(C(N)=O)(C4)C2)C3)cc1	10	-3%	15%	0%	-1%
Cc1ccc(C)c(N2N=C(C(=O)Nc3ccccc3N3CCCC3)CCC2=O)c1	i	21µM*	?	?	?
Cc1cccc(C)c1NC(=O)CN(C)C(=O)CC1Sc2ccccc2NC1=O (centres undefined)	23	6%	-7%	-1%	5%
CCc1ccc(-c2cc(C)no2)cc1S(=O)(=O)NCCN1CCC(C)CC1	?	?	?	-23%	-28%
SMILES	IL1B secr inh	TDP1 cell noCPT	TDP1 cell CPT	HT1080 IDH1KD tx	HT1080NT lethal
CCc1ccccc1N/C(=N\S(=O)(=O)c1ccccc1)C(F)(F)F	4	-17%	-22%	14%	14%
CCCOC(=O)c1cccc(Nc2nc(CCC)cc(=O)[nH]2)c1	nt	15µM*	16µM*	nt	nt
O=C(Nc1ccc2c(c1)[C@H]1C[C@@H](CC(=O)N3CCOCC3)O[C@@H](CO)[C@H]1O2)C1CCOCC1	-10	-21%	2%	17%	1%
O=C(Nc1cccn(Cc2c(Cl)cccc2Cl)c1=O)C1CC1	?	?	?	-7%	0%
O=C(O)c1ccc(N/N=C/c2cc3cc4c(cc3nc2Cl)OCCO4)cc1	53	?	?	-3%	-1%
Cc1ccc(CNC(=O)c2ccc3c(c2)N(Cc2cccc(C)c2)C(=O)CS3)cc1	nt	21µM*	?	nt	nt
Cc1nc(C)c(-c2ccc(SCC(=O)Nc3ccccc3F)nn2)s1	nt	15µM*	?	nt	nt
Cc1ccc(Oc2ccc(NC(=O)Cn3ccsc3=N)cc2)cc1	-100*	?	?	?	-26%
COc1ccc(-c2cc(C(F)(F)F)nc(S(=O)(=O)CCCC(=O)Nc3cccc(O)c3)n2)cc1OC	-146*	4.1µM*	3.7µM*	12µM*	18µM*
CC1=C(C(=O)N(C)C)CC(CC(=O)NCC2CCCCC2)C(=O)N1Cc1ccccc1 (centres undefined)	1	-14%	-13%	2%	-3%
CCC(C)[C@H](NC(=O)N1CCC(C)CC1)C(=O)OC (some centres undefined)	nt	-14%	12%	23%	22%
COc1cc(OC)c(C(=O)Oc2ccc3c(c2)OCO3)cc1OC	45	-9%	-21%	-5%	2%
Cc1ccccc1-n1ncc2c1CC(C)(C)CC2NC(=O)c1snnc1C (centres undefined)	5	26µM*	?	-11%	1%
Cc1ccc(NC(=O)C(C)Sc2nc(=O)cc(N)n2-c2cccc(C)c2)cc1 (centres undefined)	nt	-22%	-10%	nt	nt
COc1cccc(CNc2nc3cc(-c4ccccc4C)sc3c(=O)n2C)c1	-8	23µM*	21µM*	?	?
CC1=NN(C(N)=S)C(=O)C1N=Nc1ccccc1Cl (centres undefined)	-7	2.9µM*	5.8µM*	4%	-1%
C=CCn1c(SCc2csc(-c3ccc(Cl)cc3)n2)nnc1-c1ccccc1OC	-29	?	23µM*	?	-19%
Cc1ccccc1N=Nc1ccc(N=Nc2c(O)ccc3ccccc23)c(C)c1	nt	-22%	-28%	nt	nt
O=C(Nc1ccc(S(=O)(=O)N2CCCCC2c2cccnc2)cc1)c1c(F)cccc1F (centres undefined)	-10	?	?	2%	13%
O=C(Cn1c2ccccc2c(=O)c2cc([N+](=O)[O-])ccc21)Nc1ccccc1Cl	8	13µM*	?	6%	0%
Cc1c(C(=O)NC2=NCCS2)cccc1[N+](=O)[O-]	-2	-3%	-6%	17%	11%
